Inconclusive results are not listed. A structure can be active in one record and inactive in another. Active and inactive are the calls of the source. How the source made its calls, unless noted: active means hit-call score of the fitted dose curve at least 0.9, where 1 is the maximum; inactive means score below 0.9.
Columns and labels:
[1] = ATG_Hpa5_TRANS: Attagene TRANS-FACTORIAL HepG2 Assay for human GAL4-Hpa5 Hepatocyte Transcription Factor Basal Promoter (AID 2282975; active means hit-call score of the fitted dose curve at least 0.9, where 1 is the maximum;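 further: hits are increases in reporter mRNA over DMSO baseline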); conditions: HepG2 Attagene GAL4-Hpa5 transcription reporter
Method in brief: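 Gain-of-signal versus DMSO is fitted for reporter mRNA quantified by RT-PCR and capillary electrophoresis after 24 h exposure. This endpoint is an internal background marker in transiently transfected HepG2 cells carrying GAL4-UAS reporter units.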

[2] = target: Estrogen-related receptor gamma (Homo sapiens) (UniProt P62508); experiment: ATG_ERRg_TRANS: Attagene TRANS-FACTORIAL HepG2 Assay for human Estrogen-Related Receptor gamma (ERRg) (AID 2282977; active means hit-call score of the fitted dose curve at least 0.9, where 1 is the maximum;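 further: hits increase reporter signal over DMSO so potencies reflect activators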); conditions: HepG2 Attagene TRANS reporter, ERRg transactivation
Chain of Estrogen-related receptor gamma (Homo sapiens) (P62508 whole entry, looked up, the tested form may be a part): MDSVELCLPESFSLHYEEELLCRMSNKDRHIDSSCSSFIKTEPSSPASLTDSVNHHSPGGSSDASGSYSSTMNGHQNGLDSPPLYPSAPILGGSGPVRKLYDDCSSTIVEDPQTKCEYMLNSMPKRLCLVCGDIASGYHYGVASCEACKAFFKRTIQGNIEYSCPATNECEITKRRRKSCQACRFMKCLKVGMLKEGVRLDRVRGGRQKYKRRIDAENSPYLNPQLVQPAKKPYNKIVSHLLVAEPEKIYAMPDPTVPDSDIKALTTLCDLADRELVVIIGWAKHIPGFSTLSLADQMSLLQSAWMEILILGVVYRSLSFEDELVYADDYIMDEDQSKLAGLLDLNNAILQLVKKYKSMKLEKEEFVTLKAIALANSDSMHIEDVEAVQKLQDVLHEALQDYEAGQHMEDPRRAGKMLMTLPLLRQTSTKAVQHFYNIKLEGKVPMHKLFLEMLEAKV
Method in brief: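 Readout: fluorescent reporter-mRNA fragments resolved by capillary electrophoresis after RT-PCR and HpaI cut. Cells: transiently transfected HepG2 carrying GAL4-UAS reporters driven by exogenous NR-Gal4 chimeras, dosed 24 h. Activity fitted upward relative to DMSO baseline.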

[3] = target: Glucocorticoid receptor (Homo sapiens) (UniProt P04150); experiment: ATG_GR_TRANS: Attagene TRANS-FACTORIAL HepG2 Assay for human Glucocorticoid Receptor (GR) (AID 2282978; active means hit-call score of the fitted dose curve at least 0.9, where 1 is the maximum;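 further: activators score as hits since higher reporter transcript over DMSO is fitted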); conditions: HepG2 Attagene TRANS GR reporter, mRNA transcription
Chain of Glucocorticoid receptor (Homo sapiens) (P04150 whole entry, looked up): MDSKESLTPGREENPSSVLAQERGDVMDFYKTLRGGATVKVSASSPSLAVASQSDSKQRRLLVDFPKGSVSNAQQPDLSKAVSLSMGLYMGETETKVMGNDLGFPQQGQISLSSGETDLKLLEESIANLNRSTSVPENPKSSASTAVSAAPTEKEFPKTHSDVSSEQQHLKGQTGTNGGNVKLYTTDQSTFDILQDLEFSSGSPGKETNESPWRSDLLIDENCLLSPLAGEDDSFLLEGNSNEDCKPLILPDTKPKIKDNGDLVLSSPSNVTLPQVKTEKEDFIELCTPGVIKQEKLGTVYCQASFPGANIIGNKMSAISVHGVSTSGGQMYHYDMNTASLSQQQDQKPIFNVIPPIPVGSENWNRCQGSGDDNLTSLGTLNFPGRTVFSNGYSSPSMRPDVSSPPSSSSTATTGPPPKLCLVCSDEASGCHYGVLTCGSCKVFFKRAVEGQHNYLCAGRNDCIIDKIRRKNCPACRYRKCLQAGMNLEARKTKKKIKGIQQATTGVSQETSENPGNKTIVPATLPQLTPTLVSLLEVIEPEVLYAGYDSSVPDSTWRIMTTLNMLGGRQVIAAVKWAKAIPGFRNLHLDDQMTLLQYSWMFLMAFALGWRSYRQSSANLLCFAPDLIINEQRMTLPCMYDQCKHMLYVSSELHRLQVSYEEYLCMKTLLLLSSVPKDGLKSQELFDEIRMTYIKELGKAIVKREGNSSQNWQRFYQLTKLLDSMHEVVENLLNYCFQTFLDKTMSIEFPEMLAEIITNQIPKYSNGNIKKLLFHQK
Method in brief: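 Multiplexed TRANS reporter system, HepG2; 24 h exposure; RNA → oligo(dT) RT → reporter-specific PCR → 6-FAM primer extension → HpaI cut → CE fluorescence. Gain-of-signal vs DMSO.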

[4] = target: Bile acid receptor (Homo sapiens) (UniProt Q96RI1); experiment: ATG_FXR_TRANS: Attagene TRANS-FACTORIAL HepG2 Assay for Farnesoid X Receptor (FXR) (AID 2282979; active means hit-call score of the fitted dose curve at least 0.9, where 1 is the maximum;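 further: hits raise reporter mRNA above DMSO so AC50 marks FXR activation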); conditions: HepG2 Attagene TRANS FXR-GAL4 reporter transcription
Method in brief: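 Chimeric FXR-GAL4 activity in transiently transfected human HepG2 liver cells is scored as induction of reporter mRNA after 24 h of dosing. Detection uses RT-PCR with fluorescent labelling and capillary electrophoresis, with DMSO serving as baseline.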

[5] = target: Hepatocyte nuclear factor 4-alpha (Homo sapiens) (UniProt P41235); experiment: ATG_HNF4a_TRANS: Attagene TRANS-FACTORIAL HepG2 Assay for human Hepatocyte Nuclear Factor 4 alpha (HNF4a) (AID 2282982; active means hit-call score of the fitted dose curve at least 0.9, where 1 is the maximum); conditions: HepG2 HNF4a transactivation reporter, mRNA readout
Chain of Hepatocyte nuclear factor 4-alpha (Homo sapiens) (P41235 whole entry, looked up): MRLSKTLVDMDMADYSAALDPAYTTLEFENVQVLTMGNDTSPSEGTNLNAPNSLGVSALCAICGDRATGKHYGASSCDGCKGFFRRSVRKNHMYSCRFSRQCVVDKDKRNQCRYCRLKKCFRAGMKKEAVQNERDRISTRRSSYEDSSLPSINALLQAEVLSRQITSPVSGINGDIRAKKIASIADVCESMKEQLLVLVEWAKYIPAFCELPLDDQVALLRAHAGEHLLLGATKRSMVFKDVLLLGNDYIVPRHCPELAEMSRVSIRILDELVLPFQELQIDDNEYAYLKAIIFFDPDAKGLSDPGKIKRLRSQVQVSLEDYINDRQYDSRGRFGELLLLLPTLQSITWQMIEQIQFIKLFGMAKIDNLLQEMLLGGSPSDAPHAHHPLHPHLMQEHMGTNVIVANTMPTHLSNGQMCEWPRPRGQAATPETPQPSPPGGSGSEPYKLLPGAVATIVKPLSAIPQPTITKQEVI
Method in brief: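 Multiplexed reporter assay: transfected HepG2, 24 h exposure, total RNA → oligo(dT) RT → PCR → 6-FAM extension → HpaI digest → CE fluorescence. DMSO = negative control.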

[6] = ATG_M_06_TRANS: Attagene TRANS-FACTORIAL HepG2 Assay for M06 Transcription Factor (Internal Marker) (AID 2282983; active means hit-call score of the fitted dose curve at least 0.9, where 1 is the maximum); conditions: HepG2 Attagene TRANS M06 internal marker reporter
Method in brief: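 Human liver HepG2 cells bearing transiently transfected chimeric NR-GAL4 reporter units were treated with chemicals for 24 h. Total RNA was reverse-transcribed, reporter sequences amplified and labelled, then quantified by capillary electrophoresis. Activity was fitted upward relative to DMSO.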

[7] = target: Transcriptional activator Myb (Homo sapiens) (UniProt P10242); experiment: ATG_Myb_CIS: Attagene CIS-FACTORIAL HepG2 Assay for human Myeloblastosis (Myb) Proto-Oncogene Transcription Factor (AID 2282986); conditions: HepG2 Attagene CIS-FACTORIAL Myb reporter transcription; actives raise or lower the signal
Chain of Transcriptional activator Myb (Homo sapiens) (P10242 whole entry, looked up): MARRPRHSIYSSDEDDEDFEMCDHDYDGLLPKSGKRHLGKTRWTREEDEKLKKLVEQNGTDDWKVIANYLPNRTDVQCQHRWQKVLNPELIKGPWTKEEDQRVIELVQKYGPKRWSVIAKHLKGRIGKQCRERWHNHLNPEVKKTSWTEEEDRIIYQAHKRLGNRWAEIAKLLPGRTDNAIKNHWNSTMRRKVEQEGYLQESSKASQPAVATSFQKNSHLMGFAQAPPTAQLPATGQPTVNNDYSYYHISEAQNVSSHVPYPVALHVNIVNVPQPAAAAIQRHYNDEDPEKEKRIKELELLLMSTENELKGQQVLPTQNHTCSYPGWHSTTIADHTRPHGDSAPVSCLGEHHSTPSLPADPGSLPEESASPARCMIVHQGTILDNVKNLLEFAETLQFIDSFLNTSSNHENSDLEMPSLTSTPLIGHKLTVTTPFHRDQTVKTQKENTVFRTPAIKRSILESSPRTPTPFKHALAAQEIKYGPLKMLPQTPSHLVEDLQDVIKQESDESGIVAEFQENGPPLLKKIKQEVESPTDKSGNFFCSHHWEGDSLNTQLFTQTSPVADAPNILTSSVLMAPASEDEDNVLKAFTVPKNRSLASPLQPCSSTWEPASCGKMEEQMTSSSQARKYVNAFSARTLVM
Method in brief: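 Endogenous transcription factor activity at a Myb-responsive cis element is reported in human liver HepG2 cells after 24 h chemical treatment. Reporter mRNA is detected by RT-PCR and capillary electrophoresis fluorescence, with DMSO as baseline.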

[8] = target: Nuclear respiratory factor 1 (Homo sapiens) (UniProt Q16656); experiment: ATG_NRF1_CIS: Attagene CIS-FACTORIAL HepG2 Assay for human Nuclear Respiratory Factor 1 (NRF1) Orphan Gene (AID 2282987); conditions: HepG2 NRF1 cis-element reporter, Attagene multiplex; actives raise or lower the signal
Chain of Nuclear respiratory factor 1 (Homo sapiens) (Q16656 whole entry, looked up): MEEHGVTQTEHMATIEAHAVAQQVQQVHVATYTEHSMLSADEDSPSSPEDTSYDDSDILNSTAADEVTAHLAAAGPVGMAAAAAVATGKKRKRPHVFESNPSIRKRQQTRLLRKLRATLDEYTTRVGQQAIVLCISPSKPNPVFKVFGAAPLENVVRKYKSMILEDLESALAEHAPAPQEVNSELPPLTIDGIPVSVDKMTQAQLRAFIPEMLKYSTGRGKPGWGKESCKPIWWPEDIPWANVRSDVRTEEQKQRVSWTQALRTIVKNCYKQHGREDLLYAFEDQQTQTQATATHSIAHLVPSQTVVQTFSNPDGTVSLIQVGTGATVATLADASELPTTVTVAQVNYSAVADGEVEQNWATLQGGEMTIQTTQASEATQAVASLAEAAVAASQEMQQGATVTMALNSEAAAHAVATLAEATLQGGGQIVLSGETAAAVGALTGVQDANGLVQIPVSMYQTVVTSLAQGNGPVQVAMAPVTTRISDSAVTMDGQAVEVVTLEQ
Method in brief: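 Human hepatoma HepG2 cells carrying transfected promoter-regulated reporter units were incubated with test chemicals for 24 h. Reporter transcripts were measured by RT-PCR plus capillary electrophoresis, and endpoints derived by bidirectional fitting with DMSO as baseline.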

[9] = ATG_NFI_CIS: Attagene CIS-FACTORIAL HepG2 Assay for human Nuclear Factor I (NFI) (AID 2282989); conditions: HepG2 cis-regulatory reporter, NFI response element transcription; actives raise or lower the signal
Method in brief: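 Reporter transcripts were measured by RT-PCR with fluorescent primer extension and capillary electrophoresis 24 h post-treatment. HepG2 cells carried transiently transfected cis-regulated reporter constructs reporting endogenous factor activity; gain or loss fitted against DMSO baseline.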

[10] = target: Myc proto-oncogene protein (Homo sapiens) (UniProt P01106); experiment: ATG_Myc_CIS: Attagene CIS-FACTORIAL HepG2 Assay for human Myelocytomatosis (Myc) Proto-Oncogene Transcription Factor (AID 2282990); conditions: HepG2, Attagene cis-reporter transcription factor activity; actives raise or lower the signal
Chain of Myc proto-oncogene protein (Homo sapiens) (P01106 whole entry, looked up): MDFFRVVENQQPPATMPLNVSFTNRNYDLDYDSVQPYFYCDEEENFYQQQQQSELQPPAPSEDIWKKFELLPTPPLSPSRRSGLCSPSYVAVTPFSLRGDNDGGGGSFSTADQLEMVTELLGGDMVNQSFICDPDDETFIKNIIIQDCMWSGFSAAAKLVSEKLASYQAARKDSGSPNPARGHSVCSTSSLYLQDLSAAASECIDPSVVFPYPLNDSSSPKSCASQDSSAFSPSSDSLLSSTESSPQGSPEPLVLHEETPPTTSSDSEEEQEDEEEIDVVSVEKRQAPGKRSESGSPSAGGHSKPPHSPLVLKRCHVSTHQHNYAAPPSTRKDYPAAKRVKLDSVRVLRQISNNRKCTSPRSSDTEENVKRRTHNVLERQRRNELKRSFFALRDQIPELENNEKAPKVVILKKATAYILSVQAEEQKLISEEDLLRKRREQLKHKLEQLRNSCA
Method in brief: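 Cells of the HepG2 human liver line bear multiple cis-driven reporter transcription units. Reporter mRNA after 24 h exposure is reverse-transcribed, amplified, labelled and resolved by capillary electrophoresis, with gain- or loss-of-signal fitting relative to DMSO.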

[11] = ATG_NF_kB_CIS: Attagene CIS-FACTORIAL HepG2 Assay for human Nuclear Factor Kappa B (NF-kB) (AID 2282991); conditions: HepG2 Attagene cis-factorial NF-kB reporter mRNA; actives raise or lower the signal
Method in brief: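 Multiplexed cis-reporter assay in transiently transfected HepG2. 24 h treatment; RNA isolated, RT-PCR, labelled fragments resolved by CE. DMSO baseline.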

[12] = ATG_NRF2_ARE_CIS: Attagene CIS-FACTORIAL HepG2 Assay for human Nuclear Factor Erythroid 2 Related Factor 2 (NFR2) response to Antioxidant Response Elements (ARE) (AID 2282992); conditions: HepG2 Attagene ARE/NRF2 reporter, transcription factor activity; actives raise or lower the signal;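 on AC50: reporter mRNA level measured by RT-PCR and capillary electrophoresis fluorescence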
Method in brief: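 Endogenous transcription factor activity in human liver HepG2 cells is tracked via a cis-element-driven reporter within a multiplexed set. mRNA induction is read by RT-PCR and capillary electrophoresis after 24 h, with DMSO as baseline.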

[13] = ATG_Oct_MLP_CIS: Attagene CIS-FACTORIAL HepG2 Assay for human Octamer-Binding Transcription Factor (Oct) (AID 2282993); conditions: HepG2 Attagene cis-factorial Oct reporter, mRNA; actives raise or lower the signal
Method in brief: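 Readout is reporter transcript level from RT-PCR with fluorescent primer extension and capillary electrophoresis, fitted in both directions against DMSO. Transfected HepG2 reporter units report endogenous factor activity after 24 h dosing.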

[14] = target: Cellular tumor antigen p53 (Homo sapiens) (UniProt P04637); experiment: ATG_p53_CIS: Attagene CIS-FACTORIAL HepG2 Assay for human p53 Transcription Factor (AID 2282994); conditions: HepG2 p53 cis-element reporter, Attagene mRNA; actives raise or lower the signal
Chain of Cellular tumor antigen p53 (Homo sapiens) (P04637 whole entry, looked up, the tested form may be a part): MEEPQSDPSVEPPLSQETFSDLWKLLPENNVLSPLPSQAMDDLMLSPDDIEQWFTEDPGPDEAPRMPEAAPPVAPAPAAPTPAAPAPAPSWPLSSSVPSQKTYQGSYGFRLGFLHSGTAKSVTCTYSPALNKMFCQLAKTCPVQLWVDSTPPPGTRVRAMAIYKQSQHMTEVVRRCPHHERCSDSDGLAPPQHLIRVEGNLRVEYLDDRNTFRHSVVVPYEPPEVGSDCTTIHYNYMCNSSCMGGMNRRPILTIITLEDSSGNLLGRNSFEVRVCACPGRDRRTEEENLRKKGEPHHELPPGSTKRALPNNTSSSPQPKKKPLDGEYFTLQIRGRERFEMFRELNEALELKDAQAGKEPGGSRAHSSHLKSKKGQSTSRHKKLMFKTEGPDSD
Method in brief: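 Steps: transfect HepG2 with multiplexed cis reporter constructs; dose chemicals 24 h; extract RNA, reverse-transcribe, PCR-amplify reporter sequences; FAM-label, HpaI-digest, resolve fragments by CE. Activity fitted both directions relative to DMSO.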

[15] = BSK_3C_TissueFactor: BioMAP Diversity Plus: 3C Assay for Tissue Factor Biomarker Activity (AID 2282997); conditions: BioMAP 3C HUVEC, tissue factor biomarker readout; actives raise or lower the signal
Method in brief: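 Cells used were primary human umbilical vein endothelial cells. They were dosed with chemical, and after 24 h Tissue Factor was quantified by ELISA. Curves were fitted bidirectionally with DMSO as baseline.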

[16] = ATG_GAL4_TRANS: Attagene TRANS-FACTORIAL HepG2 Assay for GAL4 (Internal Marker) (AID 2282976; active means hit-call score of the fitted dose curve at least 0.9, where 1 is the maximum); conditions: HepG2 Attagene TRANS GAL4 internal marker reporter
Method in brief: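 Fluorescence from capillary electrophoresis of labelled RT-PCR products quantifies reporter mRNA induction after 24 h dosing of HepG2 cells carrying transfected GAL4-UAS reporter transcription units. Vehicle DMSO serves as baseline.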

[17] = target: Oxysterols receptor LXR-alpha (Homo sapiens) (UniProt Q13133); experiment: ATG_LXRa_TRANS: Attagene TRANS-FACTORIAL HepG2 Assay for human Liver X Receptor alpha (LXRa) (AID 2282980; active means hit-call score of the fitted dose curve at least 0.9, where 1 is the maximum); conditions: HepG2 Attagene TRANS reporter, LXRa transactivation
Chain of Oxysterols receptor LXR-alpha (Homo sapiens) (Q13133 whole entry, looked up): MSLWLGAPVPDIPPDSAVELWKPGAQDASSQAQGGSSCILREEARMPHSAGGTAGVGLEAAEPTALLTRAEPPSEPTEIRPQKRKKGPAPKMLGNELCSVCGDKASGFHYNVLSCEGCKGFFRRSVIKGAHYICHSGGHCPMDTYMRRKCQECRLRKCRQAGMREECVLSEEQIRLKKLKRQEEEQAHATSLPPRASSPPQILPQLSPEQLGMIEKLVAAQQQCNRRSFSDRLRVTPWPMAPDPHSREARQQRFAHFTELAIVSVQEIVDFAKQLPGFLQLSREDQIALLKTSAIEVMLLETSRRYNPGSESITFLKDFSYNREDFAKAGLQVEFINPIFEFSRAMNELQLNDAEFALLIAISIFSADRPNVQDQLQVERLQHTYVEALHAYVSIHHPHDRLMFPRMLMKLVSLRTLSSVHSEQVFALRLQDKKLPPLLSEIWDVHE
Method in brief: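 Transient HepG2 transfectants, 24 h dosing, RT-PCR/CE mRNA reporter quantitation; gain-of-signal vs DMSO.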

[18] = target: Oxysterols receptor LXR-beta (Homo sapiens) (UniProt P55055); experiment: ATG_LXRb_TRANS: Attagene TRANS-FACTORIAL HepG2 Assay for human Liver X Receptor beta (LXRb) (AID 2282981; active means hit-call score of the fitted dose curve at least 0.9, where 1 is the maximum); conditions: HepG2 Attagene TRANS GAL4-LXRb reporter, mRNA
Chain of Oxysterols receptor LXR-beta (Homo sapiens) (P55055 whole entry, looked up, the tested form may be a part): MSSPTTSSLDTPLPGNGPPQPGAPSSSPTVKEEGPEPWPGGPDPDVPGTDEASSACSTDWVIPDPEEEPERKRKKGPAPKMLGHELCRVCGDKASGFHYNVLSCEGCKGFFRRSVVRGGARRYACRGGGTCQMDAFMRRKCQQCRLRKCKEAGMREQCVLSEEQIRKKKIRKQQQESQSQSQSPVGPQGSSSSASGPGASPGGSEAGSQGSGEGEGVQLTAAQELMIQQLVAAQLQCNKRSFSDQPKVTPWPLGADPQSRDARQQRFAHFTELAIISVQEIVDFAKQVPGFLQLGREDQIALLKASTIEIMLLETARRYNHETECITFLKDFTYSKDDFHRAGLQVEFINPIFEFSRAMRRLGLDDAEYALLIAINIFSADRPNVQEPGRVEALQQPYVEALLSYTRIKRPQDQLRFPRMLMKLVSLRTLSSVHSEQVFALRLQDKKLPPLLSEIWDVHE
Method in brief: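 After 24 h of chemical treatment, transfected HepG2 cells yield total RNA; reporter cDNA is PCR-amplified, FAM-labelled, HpaI-cut and run on capillary electrophoresis. Signal reflects chimeric LXRb-Gal4 activity on GAL4-UAS reporters.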

[19] = ATG_M_32_TRANS: Attagene TRANS-FACTORIAL HepG2 Assay for M32 Transcription Factor (Internal Marker) (AID 2282984; active means hit-call score of the fitted dose curve at least 0.9, where 1 is the maximum;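 further: transcript level of a background control reporter unit measured by RT-PCR and capillary electrophoresis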); conditions: HepG2 Attagene TRANS M32 internal marker reporter
Method in brief: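 Cell-based TRANS-format assay in HepG2: exogenous chimeric GAL4 reporter units transiently expressed, compounds applied 24 h. Reporter mRNA detected by RT-PCR plus capillary electrophoresis; this readout is an internal background marker.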

[20] = target: Nuclear receptor subfamily 4 group A member 2 (Homo sapiens) (UniProt P43354); experiment: ATG_NURR1_TRANS: Attagene TRANS-FACTORIAL HepG2 Assay for human Nuclear Receptor Related Protein 1 (NURR1) (AID 2282985; active means hit-call score of the fitted dose curve at least 0.9, where 1 is the maximum); conditions: HepG2 Attagene TRANS reporter, mRNA readout
Method in brief: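 Measures transcriptional activation by an exogenous NR-Gal4 chimera in transfected HepG2 liver cells. After 24 h, reporter RNA is reverse-transcribed, amplified and resolved by capillary electrophoresis; DMSO defines baseline.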

Measured: AC50

CCc1ccc(C(=O)NN(C(=O)c2cc(C)cc(C)c2)C(C)(C)C)cc1
active: [11] 9.92 µM | [12] 9.92 µM
not listed: [16] | [17] | [18] | [19] | [20]
inactive: all other assays above

O=C(O)CCCOc1ccc(Cl)cc1Cl
active: [12] 63.9 µM
inactive: [1] | [16] | [17] | [18] | [5] | [6] | [7] | [8] | [9] | [10] | [12] | [13] | [14] | [15]

CCN(CC)C(=O)SCc1ccc(Cl)cc1
active: [12] 6.08 µM | [13] 25 µM
not listed: [6] | [16]
inactive: all other assays above
